# PubChem BioAssay
# Calls of active or inactive are those of the source. How the calls were made is not given here. Where a SMILES comes first, the peptide text is derived from it. The star is where a group is joined. Boc = CC(C)(C)OC(=O)*
# Biological target: Pantothenate synthetase (Mycobacterium tuberculosis (strain ATCC 25618 / H37Rv)) (UniProt P9WIL5)
# Experiment: Coupled enzyme confirmation of inhibitors against recombinant Mtb PanC (AID 375);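 further: 0% = full reaction with vehicle and 100% = no enzyme background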
# Settings: coupled enzyme assay; at 10 µM, stronger effect = higher value
# Sequence of Pantothenate synthetase (Mycobacterium tuberculosis (strain ATCC 25618 / H37Rv)) (P9WIL5 whole entry, looked up): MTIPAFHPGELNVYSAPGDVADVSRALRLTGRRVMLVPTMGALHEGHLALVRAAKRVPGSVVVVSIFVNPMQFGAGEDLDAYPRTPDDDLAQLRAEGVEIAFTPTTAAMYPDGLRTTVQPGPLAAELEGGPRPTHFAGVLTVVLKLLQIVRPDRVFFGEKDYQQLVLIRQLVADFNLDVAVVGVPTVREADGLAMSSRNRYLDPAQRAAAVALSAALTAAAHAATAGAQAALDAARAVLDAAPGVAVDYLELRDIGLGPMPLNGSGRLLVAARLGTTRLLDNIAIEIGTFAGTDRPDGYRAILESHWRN
row,Compound,inhibition
1,Cc1ccc(-n2ncc3c(N4CCN(c5ccc(F)cc5)CC4)ncnc32)c(C)c1,6% (inactive)
2,COc1ccc(C)cc1-n1nnnc1SC/C(O)=C(\C#N)c1nc2ccccc2[nH]1,4% (inactive)
3,CCOC(=O)CNc1ccc2c(c1)OCO2,0% (inactive)
4,CC1CC(C)CN(Cc2nc3c(c(=O)n(C)c(=O)n3C)n2Cc2ccccc2Cl)C1 (stereo not given),0% (inactive)
5,C=CCOc1ccc(/C(O)=C2\C(=O)C(=O)N(CCOC)C2c2cccnc2)cc1 (stereo not given),0% (inactive)
6,COc1ccc(-n2ncc3c(NCc4ccc5c(c4)OCO5)ncnc32)cc1,0% (inactive)
7,COC(=O)CNC(=O)c1c(C)cc(=O)oc1C,3% (inactive)
8,COc1cc(NC(=O)c2ccco2)c(OC)cc1NC(=O)CCC(=O)Nc1cc(C)cc(C)c1,8% (inactive)
9,CC(C)(C)OC(=O)N1CCCC1C(=O)N1CCCC1C(=O)N1CCCC1C(=O)O (stereo not drawn) (Boc-Pro-Pro-Pro-OH; configuration not given here),3% (inactive)
10,COc1ccc(N2CCN(c3ncnc4c3cnn4-c3ccc(C)cc3C)CC2)cc1,8% (inactive)
11,O=C(O)C1C2C=CC(C3CC23)C1C(=O)NCCc1ccccc1 (stereo not given),6% (inactive)
12,CCC(=O)N(Cc1ccco1)c1nc(-c2cc(OC)ccc2OC)cs1,0% (inactive)
13,CCOc1ccccc1NC(=O)CN(C)S(=O)(=O)c1cccc2nsnc12,11% (inactive)
14,CCOC(=O)N1CCC(N2C(=O)c3ccc(C(=O)NCc4ccco4)cc3C2=O)CC1,2% (inactive)
15,COc1ccc(NC(=O)c2cc(C)on2)cc1OC,8% (inactive)
16,Cn1c(=O)[nH]c(=O)c2c1nc(N(CCO)Cc1ccccc1)n2Cc1ccccc1Cl,4% (inactive)
17,O=[n+]1c2c(n([O-])c3cc(F)c(N4CCCC4)cc31)CCC2,9% (inactive)
18,Cc1cccn2c(=O)c3cc(C(=O)NC4CCCC4)c(=N)n(C4CCCC4)c3nc12,0% (inactive)
19,Cc1cccn2c(=O)c3cc(C(=O)N4CCCc5ccccc54)n(C)c3nc12,0% (inactive)
20,COc1ccc(N2C(=O)C(Cl)=C(Nc3c(C)n(C)n(-c4ccccc4)c3=O)C2=O)cc1,5% (inactive)

row,Compound,inhibition
1,CC(=O)c1cccc(NC(=O)c2ccc(NS(C)(=O)=O)cc2)c1,1% (inactive)
2,COc1cccc(C2CC(c3ccc(C)cc3)n3nc(N)nc3N2)c1 (stereo not given),15% (inactive)
3,c1cncc(C2Nc3ccccc3-c3nc4ccccc4n32)c1 (stereo not given),7% (inactive)
4,CCOC(=O)c1ccc(NS(=O)(=O)c2ccc(SC)cc2)cc1,0% (inactive)
5,COC(=O)c1[nH]c2ccc(C)cc2c1NC(=O)CN1CCCC(C)(C)C1,0% (inactive)
6,COC(=O)n1c(=S)oc2cc(Cl)ccc21,0% (inactive)
7,O=C(c1ccco1)N1CCN(c2cccc(Cl)c2)CC1,0% (inactive)
8,COC(=O)c1ccccc1S(=O)(=O)NC(=O)c1ccccc1,0% (inactive)
9,O=C(Cn1nc(C(F)(F)F)c2c1CCCC2)NCCN1CCOCC1,5% (inactive)
10,CCOC(=O)C1C2C=CC3(CN(Cc4ccco4)C(=O)C13)O2 (stereo not given),0% (inactive)
11,CCOC(=O)C1=C(N)OC2=C(C(=O)CC(C)(C)C2)C1c1ccco1 (stereo not given),5% (inactive)
12,CCCCc1ccc(NC(=O)c2c(C)noc2C)cc1,8% (inactive)
13,COCC(=O)N(C)c1nnc(-c2ccccn2)s1,2% (inactive)
14,CC(=O)Oc1cc(C(C)C)c(OCCN(C)C)cc1C,11% (inactive)
15,Cc1ccnc(SCCn2c(N3CCCCC3)nc3c2c(=O)n(C)c(=O)n3C)n1,0% (inactive)
16,CN(C)C(=O)CSc1nnc2sc3ccccc3n12,0% (inactive)
17,CN/C(=C/[N+](=O)[O-])NCCSCc1ccc(CN(C)C)o1,4% (inactive)
18,CC(Sc1nc(-c2ccccc2)cc(C(F)(F)F)n1)C(=O)N1CCCC1 (stereo not given),1% (inactive)
19,COc1ccc(NC(=O)CSc2nnc(-c3ccccc3)n2N)cc1,0% (inactive)
20,O=C(CCCOc1ccccc1)N1CCN(c2ccccn2)CC1,3% (inactive)
